PubChem BioAssay (EPA / NIEHS)
Results filed as inconclusive are left out. Active and inactive are the calls of the source. Rule for the calls, unless noted: active = hit-call score of the fitted dose curve at least 0.9, where 1 is the maximum; inconclusive = response in the unintended direction; inactive = score below 0.9.

How the values were obtained:
[1] = biological target: Agonist Androgen Response Element (ARE), AR (gene 367) (UniProt P10275); experiment: OT_AR_ARELUC_AG_1440: Odyssey Thera (OT) 24-hour CHO-K1 Luciferase Assay for Agonist Androgen Response Element (ARE) (AID 2283379)
Sequence of Agonist Androgen Response Element (ARE), AR (gene 367) (P10275 whole entry, looked up): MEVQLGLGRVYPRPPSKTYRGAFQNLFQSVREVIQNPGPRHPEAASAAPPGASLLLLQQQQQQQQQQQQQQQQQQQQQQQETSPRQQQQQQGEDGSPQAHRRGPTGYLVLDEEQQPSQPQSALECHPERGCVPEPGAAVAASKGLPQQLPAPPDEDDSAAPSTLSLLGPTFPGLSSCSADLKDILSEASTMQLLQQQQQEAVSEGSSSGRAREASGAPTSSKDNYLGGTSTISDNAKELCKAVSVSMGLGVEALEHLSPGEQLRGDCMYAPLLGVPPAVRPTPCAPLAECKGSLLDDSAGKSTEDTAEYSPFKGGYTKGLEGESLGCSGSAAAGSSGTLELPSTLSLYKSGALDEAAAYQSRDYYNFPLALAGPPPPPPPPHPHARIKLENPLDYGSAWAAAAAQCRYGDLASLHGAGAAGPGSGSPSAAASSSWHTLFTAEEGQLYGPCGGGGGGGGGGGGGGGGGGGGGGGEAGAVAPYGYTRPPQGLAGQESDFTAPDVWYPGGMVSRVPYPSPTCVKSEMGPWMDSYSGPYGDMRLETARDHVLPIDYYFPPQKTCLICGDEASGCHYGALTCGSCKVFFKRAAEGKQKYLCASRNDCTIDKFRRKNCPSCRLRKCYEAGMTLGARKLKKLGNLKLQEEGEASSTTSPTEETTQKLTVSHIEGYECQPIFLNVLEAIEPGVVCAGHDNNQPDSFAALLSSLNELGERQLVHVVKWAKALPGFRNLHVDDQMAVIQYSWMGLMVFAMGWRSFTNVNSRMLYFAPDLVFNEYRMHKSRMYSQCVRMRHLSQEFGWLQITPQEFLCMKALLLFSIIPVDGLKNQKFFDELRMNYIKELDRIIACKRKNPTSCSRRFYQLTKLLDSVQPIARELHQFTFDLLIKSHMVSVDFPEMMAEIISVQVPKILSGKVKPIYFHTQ
Outline: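 Agonist mode, 24 h exposure in CHO-K1 ARE-luciferase cells; values reflect luminescence induction over vehicle.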

[2] = biological target: Estrogen receptor beta (Homo sapiens) (UniProt Q92731); experiment: OT_ER_ERbERb_1440: Odyssey Thera (OT) 24-hour HEK293T Protein-Complementation Assay for Estrogen Receptor-beta/-beta Homodimer (AID 2283380);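 note: fluorescence gain from ER beta LBD homodimer complementation read by laser scanning cytometry; scored as signal increase over DMSO baseline for both agonists and antagonists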
Sequence of Estrogen receptor beta (Homo sapiens) (Q92731 whole entry, looked up, the tested form may be a part): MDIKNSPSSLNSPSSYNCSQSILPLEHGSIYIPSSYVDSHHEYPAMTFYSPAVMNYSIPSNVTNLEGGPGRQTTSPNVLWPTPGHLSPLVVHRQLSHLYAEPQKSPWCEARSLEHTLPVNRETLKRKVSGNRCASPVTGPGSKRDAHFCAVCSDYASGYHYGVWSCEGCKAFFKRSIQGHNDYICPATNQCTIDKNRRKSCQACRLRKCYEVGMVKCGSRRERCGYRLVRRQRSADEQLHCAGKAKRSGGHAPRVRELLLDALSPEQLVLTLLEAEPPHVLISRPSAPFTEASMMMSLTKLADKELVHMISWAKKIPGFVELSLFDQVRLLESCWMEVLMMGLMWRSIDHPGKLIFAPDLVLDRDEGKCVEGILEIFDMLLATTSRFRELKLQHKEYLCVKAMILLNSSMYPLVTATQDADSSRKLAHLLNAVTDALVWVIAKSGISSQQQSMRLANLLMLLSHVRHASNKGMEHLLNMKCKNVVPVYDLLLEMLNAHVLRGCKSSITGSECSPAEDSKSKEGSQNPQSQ
Outline: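 Fluorescence increase, nuclear for agonists or whole-cell for antagonists, relative to DMSO vehicle, quantified by laser scanning cytometer after fixation and Draq5 staining. Readout from 24 h treatment of HEK293T cells carrying complementation-paired ER beta LBD (aa 310-547).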

[3] = biological target: Estrogen receptor (Homo sapiens) (UniProt P03372); experiment: OT_ERa_GFPERaERE_0120: Odyssey Thera (OT) 2-hour HeLa Transcription Induction Assay for Estrogen Receptor (AID 2283382)
Sequence of Estrogen receptor (Homo sapiens) (P03372 whole entry, looked up): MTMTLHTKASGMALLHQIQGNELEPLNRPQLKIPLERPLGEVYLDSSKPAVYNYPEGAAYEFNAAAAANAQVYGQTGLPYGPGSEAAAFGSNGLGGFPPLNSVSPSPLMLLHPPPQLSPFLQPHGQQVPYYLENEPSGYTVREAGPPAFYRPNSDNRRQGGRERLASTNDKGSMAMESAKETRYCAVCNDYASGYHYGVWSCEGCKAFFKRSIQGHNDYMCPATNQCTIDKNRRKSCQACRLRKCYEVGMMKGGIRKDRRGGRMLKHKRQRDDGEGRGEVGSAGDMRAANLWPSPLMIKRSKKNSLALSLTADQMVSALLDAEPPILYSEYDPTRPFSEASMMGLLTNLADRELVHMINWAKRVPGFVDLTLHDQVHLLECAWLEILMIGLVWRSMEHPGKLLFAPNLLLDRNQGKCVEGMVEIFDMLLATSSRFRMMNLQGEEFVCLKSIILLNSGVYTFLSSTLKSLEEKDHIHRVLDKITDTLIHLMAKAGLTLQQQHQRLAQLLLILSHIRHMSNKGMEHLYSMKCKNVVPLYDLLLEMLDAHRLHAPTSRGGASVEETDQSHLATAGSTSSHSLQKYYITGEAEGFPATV
Outline: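 Measures ESR1 pathway reporter gain-of-signal in HeLa cells after a 2-hour treatment, detected as fluorescent protein induction by microscopy, DMSO as baseline.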

[4] = biological target: Bile acid receptor (Homo sapiens) (UniProt Q96RI1); experiment: OT_FXR_FXRSRC1_0480: Odyssey Thera (OT) 8-hour HEK293T Protein-Complementation Assay for Farnesoid X receptor/SRC-1 Co-activator (AID 2283383)
Sequence of Bile acid receptor (Homo sapiens) (Q96RI1 whole entry, looked up, the tested form may be a part): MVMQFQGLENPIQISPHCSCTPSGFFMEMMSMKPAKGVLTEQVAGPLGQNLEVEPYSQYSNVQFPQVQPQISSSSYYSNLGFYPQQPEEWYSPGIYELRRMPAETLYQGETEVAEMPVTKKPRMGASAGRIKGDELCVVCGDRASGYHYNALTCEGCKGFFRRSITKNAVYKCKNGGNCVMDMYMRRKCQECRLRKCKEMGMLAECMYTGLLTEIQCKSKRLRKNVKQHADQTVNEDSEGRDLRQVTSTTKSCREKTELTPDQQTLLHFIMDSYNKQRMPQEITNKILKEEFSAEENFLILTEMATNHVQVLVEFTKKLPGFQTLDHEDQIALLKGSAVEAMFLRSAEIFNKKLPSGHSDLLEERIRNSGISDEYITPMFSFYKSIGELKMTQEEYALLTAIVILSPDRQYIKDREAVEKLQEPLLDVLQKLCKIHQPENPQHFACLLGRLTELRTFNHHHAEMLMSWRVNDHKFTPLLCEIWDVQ
Outline: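 Co-activator recruitment to FXR was measured in living HEK293T cells, where interaction of the two fused partners restored an active fluorescent reporter. Signal gain after 8 h treatment was referenced to DMSO.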

[5] = biological target: Retinoic acid receptor RXR-alpha (Homo sapiens) (UniProt P19793); experiment: OT_NURR1_NURR1RXRa_1440: Odyssey Thera (OT) 24-hour HEK293T Protein Complementation Assay for Nurr1/retinoid X receptor (RXR) (AID 2283386)
Sequence of Retinoic acid receptor RXR-alpha (Homo sapiens) (P19793 whole entry, looked up, the tested form may be a part): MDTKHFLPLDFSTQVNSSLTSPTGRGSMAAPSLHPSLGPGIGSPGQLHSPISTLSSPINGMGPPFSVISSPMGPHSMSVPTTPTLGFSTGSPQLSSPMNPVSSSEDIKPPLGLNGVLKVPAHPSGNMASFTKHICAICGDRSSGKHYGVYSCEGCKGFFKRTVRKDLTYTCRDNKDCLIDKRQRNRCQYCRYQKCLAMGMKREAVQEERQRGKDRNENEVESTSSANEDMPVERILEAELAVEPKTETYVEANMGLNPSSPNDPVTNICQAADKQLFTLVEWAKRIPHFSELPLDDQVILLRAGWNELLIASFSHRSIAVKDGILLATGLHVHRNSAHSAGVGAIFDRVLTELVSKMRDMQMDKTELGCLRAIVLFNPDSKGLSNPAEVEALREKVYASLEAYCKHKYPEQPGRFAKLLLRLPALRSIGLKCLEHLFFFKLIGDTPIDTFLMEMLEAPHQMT
Outline: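 Measured as fluorescence from a reconstituted split reporter, this 24 h HEK293T complementation assay scores compound-induced gain of Nurr1/RXRα association relative to DMSO.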

[6] = biological target: Peroxisome proliferator-activated receptor gamma (Homo sapiens) (UniProt P37231); experiment: OT_PPARg_PPARgSRC1_0480: Odyssey Thera (OT) 8-hour Protein-Complementation Assay for Peroxisome Proliferator-activated Receptor Gamma / SRC-1 Co-activator (AID 2283387);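 note: nuclear to cytoplasmic split Venus YFP fluorescence ratio reporting PPARg SRC-1 interaction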
Sequence of Peroxisome proliferator-activated receptor gamma (Homo sapiens) (P37231 whole entry, looked up, the tested form may be a part): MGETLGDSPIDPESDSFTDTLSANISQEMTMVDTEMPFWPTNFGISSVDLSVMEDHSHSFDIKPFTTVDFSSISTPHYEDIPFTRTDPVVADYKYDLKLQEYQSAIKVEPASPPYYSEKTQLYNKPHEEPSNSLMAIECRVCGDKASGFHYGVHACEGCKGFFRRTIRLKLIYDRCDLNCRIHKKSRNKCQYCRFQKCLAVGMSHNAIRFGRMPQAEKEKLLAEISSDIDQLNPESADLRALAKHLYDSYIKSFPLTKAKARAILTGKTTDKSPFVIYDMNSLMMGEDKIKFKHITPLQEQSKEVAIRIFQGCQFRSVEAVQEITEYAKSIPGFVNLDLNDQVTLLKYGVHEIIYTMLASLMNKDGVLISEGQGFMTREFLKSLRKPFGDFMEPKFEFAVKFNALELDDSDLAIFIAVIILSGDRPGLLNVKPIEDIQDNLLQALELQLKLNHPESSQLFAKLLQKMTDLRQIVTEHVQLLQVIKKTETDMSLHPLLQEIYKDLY
Outline: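 Read-out: 488 nm N/C fluorescence ratio from complemented Venus YFP fragments, ≥350 cells per image, gain-of-signal fitted against DMSO baseline. Fusions of PPARg/SRC-1 with IFP1/IFP2 expressed transiently in HEK293T; compounds applied 8 h.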

[7] = biological target: Peroxisome proliferator-activated receptor gamma (Homo sapiens) (UniProt P37231); experiment: OT_PPARg_PPARgSRC1_1440: Odyssey Thera (OT) 24-hour Protein-Complementation Assay for Peroxisome Proliferator-activated Receptor Gamma/ SRC-1 Co-activator (AID 2283388);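 note: nuclear to cytoplasmic ratio of reconstituted Venus YFP fluorescence in fixed imaged cells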
Outline: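 Readout: nuclear-to-cytoplasmic 488 nm fluorescence ratio, ≥350 cells per image, 8 images per well, after 24 h compound exposure of HEK293T expressing PPARg/SRC-1 split-YFP fusions. Activity fitted in positive direction against DMSO.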

[8] = biological target: mouse Estrogen Receptor alpha (Era), Esr1 (gene 13982) (UniProt P19785); experiment: NVS_NR_mERa: NovaScreen (NVS) Nuclear Receptor Binding Assay for mouse Estrogen Receptor alpha (Era) (AID 2283378);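 note: hit means loss of bound radioligand signal relative to DMSO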
Sequence of mouse Estrogen Receptor alpha (Era), Esr1 (gene 13982) (P19785 whole entry, looked up): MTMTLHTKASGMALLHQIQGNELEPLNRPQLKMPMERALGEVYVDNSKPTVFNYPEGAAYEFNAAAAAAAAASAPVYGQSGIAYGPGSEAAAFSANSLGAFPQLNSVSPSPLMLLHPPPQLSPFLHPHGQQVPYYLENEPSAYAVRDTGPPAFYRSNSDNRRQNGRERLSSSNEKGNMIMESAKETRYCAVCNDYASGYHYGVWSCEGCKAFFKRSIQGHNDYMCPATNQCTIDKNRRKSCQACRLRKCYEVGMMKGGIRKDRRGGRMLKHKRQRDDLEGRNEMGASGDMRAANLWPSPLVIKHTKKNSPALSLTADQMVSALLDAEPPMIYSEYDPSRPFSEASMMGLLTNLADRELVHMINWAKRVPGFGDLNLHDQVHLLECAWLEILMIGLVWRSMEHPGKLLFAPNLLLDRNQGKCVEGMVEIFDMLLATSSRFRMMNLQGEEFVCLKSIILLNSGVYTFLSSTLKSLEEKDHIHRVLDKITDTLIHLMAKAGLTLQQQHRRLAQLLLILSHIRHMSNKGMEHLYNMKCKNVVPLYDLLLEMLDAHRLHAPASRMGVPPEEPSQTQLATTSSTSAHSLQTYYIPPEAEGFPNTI
Outline: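 Filter scintillation counts of bound radioligand, measured 18 h post-dose, gave the readout; decreased signal relative to DMSO controls indicated displacement from mouse Era. Primary screen ran in duplicate at 25 uM; active chemicals were retested across concentrations.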

[9] = biological target: Bile acid receptor (Homo sapiens) (UniProt Q96RI1); experiment: OT_FXR_FXRSRC1_1440: Odyssey Thera (OT) 24-hour HEK293T Protein-Complementation Assay for Farnesoid X receptor/SRC-1 Co-activator (AID 2283384)
Outline: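 Cell-based binding reporter: interaction of FXR with SRC-1 brings reporter fragments together, giving a fluorescence signal read 24 h after dosing of HEK293T cells.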

[10] = biological target: Retinoic acid receptor RXR-alpha (Homo sapiens) (UniProt P19793); experiment: OT_NURR1_NURR1RXRa_0480: Odyssey Thera (OT) 8-hour HEK293T Protein Complementation Assay for Nurr1/retinoid X receptor (RXR) (AID 2283385)
Outline: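 Compounds are applied to HEK293T cells carrying Nurr1 and RXRα linked to reporter fragments. After 8 h, fluorescence intensity reports heterodimer formation, with DMSO as baseline.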

[11] = biological target: human Norepinephrine Transporter (NET), SLC6A2 (gene 6530) (UniProt P23975); experiment: NVS_TR_hNET: NovaScreen (NVS) Transporter Assay for human Norepinephrine Transporter (NET) (AID 2283377);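 note: cell-free membrane protein extracted from CHO cells expressing human NET; displacement of radioligand from human NET seen as loss of scintillation signal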
Sequence of human Norepinephrine Transporter (NET), SLC6A2 (gene 6530) (P23975 whole entry, looked up): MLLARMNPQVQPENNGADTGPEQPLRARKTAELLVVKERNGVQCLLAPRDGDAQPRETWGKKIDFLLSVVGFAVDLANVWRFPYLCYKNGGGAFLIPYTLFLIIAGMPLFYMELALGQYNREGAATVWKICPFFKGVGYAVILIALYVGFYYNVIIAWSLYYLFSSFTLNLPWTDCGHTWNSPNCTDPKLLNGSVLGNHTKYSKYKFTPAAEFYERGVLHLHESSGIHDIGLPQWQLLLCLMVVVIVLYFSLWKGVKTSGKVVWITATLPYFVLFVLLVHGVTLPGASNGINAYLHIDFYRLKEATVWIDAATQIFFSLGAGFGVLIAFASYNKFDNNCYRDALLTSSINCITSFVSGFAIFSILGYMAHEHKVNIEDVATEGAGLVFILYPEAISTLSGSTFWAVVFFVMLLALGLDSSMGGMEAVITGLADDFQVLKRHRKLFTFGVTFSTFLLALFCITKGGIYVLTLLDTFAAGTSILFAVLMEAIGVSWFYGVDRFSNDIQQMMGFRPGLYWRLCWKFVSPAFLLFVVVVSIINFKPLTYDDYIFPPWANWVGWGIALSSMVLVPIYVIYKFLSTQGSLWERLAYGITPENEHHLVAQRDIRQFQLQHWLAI
Outline: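 Scintillation counts of filter-retained radioligand served as the readout, taken 1 h post-dosing in a cell-free CHO-derived system. Test chemicals ran first at 25 uM in duplicate; confirmed hits were retested across concentrations.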

[12] = CEETOX_H295R_11DCORT: CeeTox H295R High-throughput Steroidogenesis Assay for 11-Deoxycortisol (11DCORT) (AID 2283432; active = hit-call score of the fitted dose curve at least 0.9, where 1 is the maximum; inactive = score below 0.9;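 for AC50: human adrenal H295R cells prestimulated with 10 µM forskolin for 48 h; 11-deoxycortisol secreted into the medium measured by LC-MS/MS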); conditions: actives raise or lower the signal
Outline: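 H295R cells; 10 uM forskolin prestim 48 h; compound in 0.1% DMSO 48 h; media extracted with MTBE; 11-deoxycortisol by LC-MS/MS, 7-point standard curve; gain/loss vs DMSO baseline; viability by MTT in same wells.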

[13] = CEETOX_H295R_OHPREG: CeeTox H295R High-throughput Steroidogenesis Assay for OH-Pregnenolone (OHPREG) (AID 2283434; active = hit-call score of the fitted dose curve at least 0.9, where 1 is the maximum; inactive = score below 0.9); conditions: actives raise or lower the signal
Outline: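 Hormone levels in spent medium were measured by tandem mass spectrometry following liquid-liquid extraction. Cells (H295R) had been forskolin-stimulated (10 uM, 48 h) before a 48 h chemical exposure at 0.1% DMSO, with activity fitted in both directions against DMSO.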

[14] = CEETOX_H295R_OHPROG: CeeTox H295R High-throughput Steroidogenesis Assay for OH-Progesterone (OHPROG) (AID 2283435; active = hit-call score of the fitted dose curve at least 0.9, where 1 is the maximum; inactive = score below 0.9;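 for AC50: human adrenal H295R cells primed 48 h with 10 µM forskolin; 17alpha-hydroxyprogesterone secreted into medium measured by HPLC-MS/MS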); conditions: actives raise or lower the signal
Outline: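 Secreted 17alpha-hydroxyprogesterone is read by tandem MS from media of forskolin-primed H295R cells dosed with chemical for 48 h. Activity is fitted in both directions against DMSO baseline; cytotoxic concentrations are re-tested diluted.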

[15] = CEETOX_H295R_ANDR: CeeTox H295R High-throughput Steroidogenesis Assay for Androstenedione (ANDR) (AID 2283436; active = hit-call score of the fitted dose curve at least 0.9, where 1 is the maximum; inactive = score below 0.9;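 note: human H295R adrenal cells exposed for 48 h with androstenedione measured in medium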); conditions: actives raise or lower the signal
Outline: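 Read-out is androstenedione secreted into medium, measured by tandem mass spectrometry after liquid-liquid extraction. Cells were H295R, dosed for 48 h per modified OECD 456; activity fitted in both directions relative to DMSO.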

[16] = CEETOX_H295R_CORTIC: CeeTox H295R High-throughput Steroidogenesis Assay for Corticosterone (CORTIC) (AID 2283437; active = hit-call score of the fitted dose curve at least 0.9, where 1 is the maximum; inactive = score below 0.9;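 note: corticosterone secreted into medium quantified by mass spectrometry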;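 for AC50: human H295R adrenal cells prestimulated with forskolin before chemical exposure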); conditions: actives raise or lower the signal
Outline: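 Corticosterone secreted into medium is measured by reverse-phase HPLC with tandem MS following liquid-liquid extraction. Cells are forskolin-stimulated (10 uM, 48 h) before 48 h test exposure; activity fitted in both directions against DMSO.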

[17] = CEETOX_H295R_CORTISOL: CeeTox H295R High-throughput Steroidogenesis Assay for Cortisol (AID 2283438; active = hit-call score of the fitted dose curve at least 0.9, where 1 is the maximum; inactive = score below 0.9;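 note: cortisol secreted into medium quantified by LC-MS/MS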); conditions: actives raise or lower the signal
Outline: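 Human adrenocortical H295R cells (passage ≤10) received test chemicals for 48 h after forskolin priming. Secreted cortisol was measured by LC-MS/MS.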

[18] = CEETOX_H295R_DOC: CeeTox H295R High-throughput Steroidogenesis Assay for DOC (AID 2283439; active = hit-call score of the fitted dose curve at least 0.9, where 1 is the maximum; inactive = score below 0.9); conditions: actives raise or lower the signal
Outline: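 Secreted DOC was quantified from H295R media by HPLC-MS/MS after 48 h chemical exposure following 48 h forskolin (10 uM) prestimulation. Values were fitted in both directions relative to DMSO, the negative control and baseline.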

[19] = CEETOX_H295R_ESTRADIOL: CeeTox H295R High-throughput Steroidogenesis Assay for Estradiol (AID 2283440; active = hit-call score of the fitted dose curve at least 0.9, where 1 is the maximum; inactive = score below 0.9;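 note: estradiol secreted into medium quantified by LC-MS/MS after dansyl derivatisation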); conditions: actives raise or lower the signal
Outline: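 H295R, 48 h forskolin (10 uM) prestim → 48 h compound, 0.1% DMSO final. Estradiol in medium: MTBE extraction, dansyl chloride derivatization, LC-MS/MS. Fit bidirectional vs DMSO baseline; MTT viability in same wells.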

[20] = biological target: rat Serotonin Transporter (SERT), Slc6a4 (gene 25553) (UniProt P31652); experiment: NVS_TR_rSERT: NovaScreen (NVS) Transporter Assay for rat Serotonin Transporter (SERT) (AID 2283375)
Outline: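 Radioligand displacement, filter scintillation readout; rat forebrain membrane prep, 1 h post-dose. Single-conc 25 uM duplicate screen, then concentration-response on actives. Loss of signal vs DMSO baseline.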

Measured: AC50

F[Si-2](F)(F)(F)(F)F
inactive: [1] | [2] | [3] | [4] | [5] | [6] | [7]

CCC(Cc1c(I)cc(I)c(N)c1I)C(=O)O (centres undefined)
inactive: [8] | [3] | [4] | [9] | [10] | [6] | [7]

Cc1cc(O)c(C(C)(C)C)cc1C(C)(C)C
inactive: [12] | [13] | [14] | [15] | [16] | [17] | [18] | [19]
active: [11] 16.5 µM

CCN(CC)c1ccc(C=O)c(O)c1
active: [11] 25 µM

CCN=c1cc2oc3cc(NCC)c(C)cc3c(-c3ccccc3C(=O)OCC)c-2cc1C
inactive: [1] | [3] | [9] | [6]
active: [8] 25 µM | [2] 76.4 µM | [4] 1.36 µM | [10] 0.603 µM | [5] 0.769 µM | [7] 4.08 µM

O=C(c1ccccc1)c1ccc(O)cc1O
inactive: [4] | [9] | [10] | [6] | [7]
active: [8] 1.22 µM | [3] 6.29 µM

Cc1ccc(O)c(-n2nc3ccccc3n2)c1
inactive: [2] | [3] | [9] | [10] | [5] | [6] | [7]
active: [8] 6.65 µM | [4] 50 µM

CCCCCCCCCCCCCC[P+](CCCC)(CCCC)CCCC
inactive: [8] | [1] | [2] | [6] | [7]
active: [3] 12.2 µM

CSc1ccc(O)cc1C
active: [11] 36.4 µM | [15] 78 µM | [16] 37.6 µM | [19] 28.2 µM
inactive: [20] | [12] | [13] | [14] | [17] | [18]

c1ccc(C[P+](c2ccccc2)(c2ccccc2)c2ccccc2)cc1
active: [20] 3.33 µM

CC(C)(C)c1cc(CCC(=O)OCC(COC(=O)CCc2cc(C(C)(C)C)c(O)c(C(C)(C)C)c2)(COC(=O)CCc2cc(C(C)(C)C)c(O)c(C(C)(C)C)c2)COC(=O)CCc2cc(C(C)(C)C)c(O)c(C(C)(C)C)c2)cc(C(C)(C)C)c1O
inactive: [8] | [2] | [3] | [4] | [9] | [10] | [5] | [7]

CCCCCCCCCCCCC[N+](C)(C)Cc1ccccc1
active: [8] 8.86 µM | [3] 18.1 µM | [12] 0.287 µM | [13] 0.59 µM | [14] 0.509 µM | [15] 0.307 µM | [18] 0.337 µM
inactive: [1] | [2] | [6] | [7] | [16] | [17] | [19]

CCCCCCCCn1sc(Cl)c(Cl)c1=O
active: [8] 25 µM
inactive: [3] | [10] | [5]

CCN=C1C=CC(=C(c2ccc(N(CC)CC)cc2)c2ccc(N(CC)CC)cc2)c2ccccc21
inactive: [1]
